From PubChem BioAssay
This excerpt belongs to a sample that is enriched for hits.
Methyltransferases – Primary Screen for Target Class Profiling of Small Molecule Inhibitors of Methyltransferases. purified enzyme, MTase-Glo SAH luminescence; active compounds read low. calls only at 40 µM. hit rate 3.9% among 25,000. AID 1745853, 2022; call rule not given here
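Each enzyme was assayed with SAM and its substrate. SAH formation detected by MTase-Glo luminescence; single-point 40 uM screen[…].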
Each line names hits and unclear results; the compound was inactive in the other large screens; ! = not confirmed by another sample.

Nc1nnc(-c2cccc(Cl)c2Cl)c(N)n1	none
CC(C)CCNC(=O)C1(C)Cn2c(ccc2-c2ccco2)C(=O)N1CCc1ccccc1 (stereo not drawn)	none
Cc1ccc(O)c(N=Nc2ccccc2)n1	Methyltransferases active
CC(C)OCCCn1c(=O)c2ccccc2n2c(CCC(=O)Nc3ccc(F)c(F)c3)nnc12	none
O=C(CCc1nnc2ccc(-c3ccc(Cl)cc3)nn12)N1CCC(Cc2ccccc2)CC1	none
CCc1ccccc1NC(=O)Cn1nc2n(C(C)C)c(=O)c3ccc(C(=O)NCC(C)C)cc3n2c1=O	none
COc1ccccc1CN1C(=O)c2cc3oc(C)cc3n2CC1(C)C(=O)NC1CCCCCCC1 (stereo not drawn)	none
CC(=O)Nc1c2n(c3ccc(F)cc13)CC(C)(C(=O)NC1CCCC1)N(CC1CCCO1)C2=O (stereo not drawn)	none
CCOC(=O)c1cc2n(n1)CC(C)(C(=O)NC1CCCCCC1)N(c1ccc(C)cc1)C2=O (stereo not drawn)	none
NS(=O)(=O)OC[C@@H]1C[C@@H](n2ccc3c(N[C@H]4CCc5ccccc54)ncnc32)C[C@@H]1O	Methyltransferases active
CCN(CC)CCN(Cc1ccc(-c2ccc(C(F)(F)F)cc2)cc1)C(=O)Cn1c(SCc2ccc(F)cc2)nc(=O)c2c1CCC2	Methyltransferases active
CSc1ccc(CCNC(=O)c2cc3n(n2)CC(C)(C(=O)NCCC(C)C)N(C)C3=O)cc1 (stereo not drawn)	none
CCN1C(=O)c2cc(C(=O)Nc3ccc(C)c(C)c3)nn2CC1(C)C(=O)NC1CCCC1 (stereo not drawn)	none
COc1ccccc1NC(=O)c1sc(=S)n2c1[nH]c(=O)c1cc(Cl)ccc12	none
COc1ccc2c(c1)c(NC(C)=O)c1n2CC(C)(C(=O)NC2CCCCCC2)N(C2CCCC2)C1=O (stereo not drawn)	none
CN(C)CCCCCCNC(=O)c1cccc(-c2cc(O)c3ncccc3c2)c1	Methyltransferases active
COc1cccc(Cn2nc3n(Cc4ccc(C)cc4)c(=O)c4ccccc4n3c2=O)c1	none
COc1ccc(CNC(=O)c2sc(=S)n3c2[nH]c(=O)c2cc4c(cc23)OCO4)cc1	none
Cc1nc2c3ccccc3n3c(CCCC(=O)NCCCOC(C)C)nnc3n2n1	none
O=C(Cn1nc2n(Cc3ccc(F)cc3)c(=O)c3ccccc3n2c1=O)c1ccccc1	none
CC1(CO)CC[C@]2(C(=O)O[C@@H]3O[C@H](CO)[C@@H](O)[C@H](O)[C@H]3O)CC[C@]3(C)C(=CCC4[C@@]5(C)C[C@H](O)[C@H](O[C@@H]6OC[C@@H](O)[C@H](O)[C@H]6O)[C@@](C)(CO)C5CC[C@]43C)C2C1 (stereo partly drawn)	Methyltransferases active
O=C(CSc1nnc2n(Cc3ccccc3)c(=O)c3ccccc3n12)NCc1ccccc1	none
NCc1ccc(Oc2ncnc3ccccc23)cc1	none
CCCC1c2ccc(C)n2CCN1C(=O)Nc1ccc(Br)cc1F (stereo not drawn)	none
N#Cc1ccc(-c2cnc3[nH]cc(NC(=O)c4cccnc4)c3c2)cc1	Methyltransferases active
O=C(NCc1cccc(Cl)c1)c1sc(=S)n2c1[nH]c(=O)c1cc3c(cc12)OCO3	Methyltransferases active
COc1cccc(CSc2nnc3n(CC(C)C)c(=O)c4ccc(C(=O)NC(C)C)cc4n23)c1	none
CCN1C(=O)c2cc(C(=O)NCCN3CCOCC3)nn2CC1(C)C(=O)NC1CCCC1 (stereo not drawn)	none
COC(=O)c1cc2n(n1)CC(C)(C(=O)NC1CCC(C)CC1)N(Cc1ccc(OC(C)C)cc1)C2=O (stereo not drawn)	none
COc1ccc(OC)c(N2C(=O)c3cc4ccccc4n3CC2(C)C(=O)NC2CCCC2)c1 (stereo not drawn)	none
Cc1ccc(NC(=O)Cn2c(=O)oc3cc(S(=O)(=O)NCc4ccccc4)ccc32)cc1C	none
Cc1ccsc1CN1CCC2(CC1)Cc1ccccc1CNC2=O	none
COc1ccc2nc3n[nH]c(C)c3c(NCCOCCO)c2c1	Methyltransferases active
O=C(O)CCc1ccc(NCc2cccc(Oc3ccccc3)c2)cc1	none
CC(=O)OC(C)C(C)(O)C(=O)O[C@@H]1CC[C@]2(C)CC(=O)C(=C(C)C)C[C@H]2[C@]1(C)OC(C)=O (stereo partly drawn)	none
COc1cc2nc(N3CCCCC3)nc(NC3CCN(Cc4ccccc4)CC3)c2cc1OC	Methyltransferases active!
CC1CCN(S(=O)(=O)c2ccc3c(c2)oc(=O)n3CC(=O)N2CCC(N3CCCCC3)CC2)CC1	none
Cc1nc(CN(C)c2ncnc3ccc(-c4ccc5c(c4)OCO5)cc23)cs1	Methyltransferases active
COC(=O)c1ncn2c1C(=O)N(Cc1cccc(OC)c1)C(C)(C(=O)NC1CCCCCC1)C2 (stereo not drawn)	none
CC(C)Cn1c(=O)c2cc(F)ccc2n2c(SCC(=O)NC3CCCCC3)nnc12	none
Cc1ccc(CN2C[C@]34C=C[C@H](O3)C(C(=O)N(C)Cc3ccsc3)C4C2=O)cc1C (stereo partly drawn)	none
COCCNC(=O)c1cc2n(n1)CC(C)(C(=O)NC1CCCCC1)N(C)C2=O (stereo not drawn)	none
COc1ccccc1CNC(=O)C1(C)Cn2c(cc3ccccc32)C(=O)N1CCc1ccc(OC)c(OC)c1 (stereo not drawn)	none
C[C@@H]1O[C@@H](O[C@H]2[C@@H]3C=CO[C@@H](O[C@@H]4O[C@H](CO)[C@@H](O)[C@H](O)[C@H]4O)[C@@H]3[C@@]3(CO)O[C@@H]23)[C@H](O)[C@H](OC(=O)/C=C/c2ccccc2)[C@H]1O	none
CCCNC(=O)Nc1ccc(Oc2ncnc3cc(OC)c(OC)cc23)cc1Cl	none
CCCC1c2cccn2CCN1C(=O)Nc1ccccc1OCC (stereo not drawn)	none
COC(=O)[C@]1(C)CCC[C@@]2(C)[C@@H]3CC[C@@H]4C[C@@]3(CC[C@@H]21)C[C@H]4C(=O)O	none
COc1cc2c(Oc3ccc(-c4cnc(Nc5ccc(F)cc5)n(C)c4=O)cc3F)ccnc2cc1OCCCN1CCOCC1	none
CCN1CCN(Cc2ccc(-c3cc4c(N[C@H](C)c5ccccc5)ncnc4[nH]3)cc2)CC1	Methyltransferases active
O=C(CCCc1nnc2n3nc(-c4ccccc4)nc3c3ccccc3n12)N1CCN(Cc2ccccc2)CC1	none
CCCC1c2ccc(C)n2CCN1C(=O)Nc1ccccc1C(F)(F)F (stereo not drawn)	none
Cc1ccccc1N1C(=O)c2cc3ccccc3n2CC1(C)C(=O)NCCC(C)C (stereo not drawn)	none
Cc1cccc(-c2nnn3c2nc(NCC2CCCO2)c2ccccc23)c1 (stereo not drawn)	none
O=C(Nc1nc2cc(C(F)(F)F)cc(NC3CC3)n2n1)c1cccnc1	none
CCCN1C(=O)c2ccc(-c3ccccc3)n2CC1(C)C(=O)NC1CCCCCC1 (stereo not drawn)	none
O=C(CSc1nnc2n(Cc3ccc(F)cc3)c(=O)c3ccccc3n12)NCc1ccccc1	none
CCCCNc1ncc(-c2ccc(CN3CCOCC3)cn2)c(NC2CCC(O)CC2)n1 (stereo not drawn)	none
O=c1c2ccccc2n2c(SCc3cccc(F)c3)nnc2n1Cc1ccccc1	none
Cc1ccsc1CN1CCc2[nH]nc(C(=O)N(C)C)c2C1	none
Cc1ccc(NC(=O)N2CCN(c3nc(N)nc4sc(-c5cccnc5)nc34)CC2)cc1	none
C=CC[N+]1([C@H]2C[C@H]3[C@@H]4CC[C@H]5C[C@H](OC(C)=O)[C@@H](N6CCCCC6)C[C@]5(C)[C@H]4CC[C@]3(C)[C@H]2OC(=O)CC)CCCCC1	Methyltransferases active
C=CC(=O)Nc1cccc(CN2C(=O)N(c3c(Cl)c(OC)cc(OC)c3Cl)Cc3cnc(NCCCCN(CC)CC)nc32)c1	Methyltransferases active
C=C(C)C1Cc2cc(C(=O)OC3OC(CO)C(O)C(O)C3O)ccc2O1 (stereo not drawn)	Methyltransferases active
CCCC1c2cccn2CCN1C(=O)Nc1ccccc1C(F)(F)F (stereo not drawn)	Methyltransferases active
CC1(C)CC[C@]2(C(=O)O[C@@H]3O[C@H](CO)[C@@H](O)[C@H](O)[C@H]3O)CC[C@]3(C)C(=CCC4[C@@]5(C)CC[C@H](O[C@@H]6O[C@H](C(=O)O)[C@H](O)[C@H](O)[C@H]6O)C(C)(C)C5CC[C@]43C)[C@@H]2C1 (stereo partly drawn)	Methyltransferases active
